Bioassay records deposited in PubChem BioAssay by National Center for Advancing Translational Sciences (NCATS).
D3 antag = qHTS of D3 Dopamine Receptor Antagonist: qHTS; D(3) dopamine receptor (Homo sapiens), P35462; D3R cells, DiscoveRx beta-arrestin luminescence, antagonist mode; stronger effect = lower value; max response, negative = inhibition, %; hit rate 2.5% among 360,000; AID 652054, 2013; in the data active = max response below about -50%; inconclusive = no clear call, values can overlap the other calls
Target sequence (P35462 whole entry, looked up): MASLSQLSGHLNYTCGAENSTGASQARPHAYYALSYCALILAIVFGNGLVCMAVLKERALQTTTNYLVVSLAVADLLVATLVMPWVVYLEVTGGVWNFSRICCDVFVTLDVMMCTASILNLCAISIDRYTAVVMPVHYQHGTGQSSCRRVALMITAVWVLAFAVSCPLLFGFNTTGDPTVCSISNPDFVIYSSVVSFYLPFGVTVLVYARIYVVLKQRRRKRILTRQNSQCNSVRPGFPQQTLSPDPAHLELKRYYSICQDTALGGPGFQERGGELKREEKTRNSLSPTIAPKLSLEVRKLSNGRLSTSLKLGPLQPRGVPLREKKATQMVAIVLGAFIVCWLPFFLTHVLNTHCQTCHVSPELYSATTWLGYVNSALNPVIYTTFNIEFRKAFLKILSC
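Cells expressing the human receptor were seeded at 1500 cells/well, incubated overnight at 37 degrees C in 5% CO2, then exposed to library compounds with dopamine controls for 90 minutes at 37 degrees C before luminescent detection.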
Chronic BCR inh = qHTS Assay to Find Inhibitors of Chronic Active B-Cell Receptor Signaling. Potency, µM (top dose mostly 46.1 µM), hits mostly inhibitors. hit rate 0.05% among 340,000. ABC-DLBCL IkBa-CBG/CBR reporter, luminescence ratio, 4 h. AID 493014, 2011; active = well fitted inhibition curve with a large enough effect in the signal ratio, with a control signal flat, not every such curve was filed as active; inconclusive = small, poorly fitted or top-dose-only effect, or effect the other way, or a change in a side signal; the % refers to the signal ratio
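Concentration-response series (up to 46 uM) were applied to TMD8 dual-reporter cells for 4 h at 37C with doxycycline. Green/red ratio, after filter-overlap correction, defined %Activity; red signal alone was normalised to basal cells and zero luminescence.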
D1 agonist = Allosteric Agonists of the Human D1 Dopamine Receptor: qHTS. D(1A) dopamine receptor (Homo sapiens), P21728. HEK293 T-REx D1 cells, calcium flux, agonist mode. activation, % at 2 µM. hit rate 1% among 360,000; in the data active = activation above about 30%
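Tetracycline-induced HEK293 TREx D1 cells, force-coupled to calcium signalling, were dye-loaded with a no-wash calcium kit. Compound was pin-added after a 10 s baseline. Fluorescence was read kinetically at 1 cycle/s for 180 s, with calcium rises flagged as agonism.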
D1 PAM = Potentiators of Human D1 Dopamine Receptor: qHTS. D(1A) dopamine receptor (Homo sapiens), P21728. HEK293 TREx D1 cells, calcium flux, dopamine EC20 potentiation. potentiation, % at 10 µM. hit rate 0.036% among 360,000. AID 504651, 2011; in the data active = potentiation above about 30%
D1 antagonist = Antagonist of Human D 1 Dopamine Receptor: qHTS; D(1A) dopamine receptor (Homo sapiens), P21728; HEK293 TREx D1 cells, calcium flux, dopamine EC80; stronger effect = lower value; activity change, negative = inhibition, % at 10 µM; hit rate 3.2% among 360,000; AID 504652, 2011; in the data active = activity change below about -30%
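Using tetracycline-induced force-coupled D1 Hek293 cells and a calcium dye, signals were followed for 180 s after compound, then for 180 s after EC80 dopamine, to detect inhibitors.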
D3 ag = qHTS of D3 Dopamine Receptor Agonist: qHTS; D(3) dopamine receptor (Homo sapiens), P35462; D3R DiscoveRx beta-arrestin cells, luminescence, 90 min; max activation, %; hit rate 0.58% among 410,000; in the data active = max activation above about 30%
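Agonist mode: compounds and dopamine controls were applied to plated cells for 90 min at 37 degrees C after an overnight attachment at 1500 cells/well. Luminescent read-out followed 30 - 60 minutes at room temperature with DiscoveRx detection reagent.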
Each line names hits and unclear results; the compound was inactive in the other large screens. Sampled rows, rich in hits. Any-hit rate of the full collection: about 6%.

O=C(COC(=O)c1ccc(O)cc1O)Nc1ccc2ccccc2c1	Chronic BCR inh inconclusive, D1 antagonist -37
COc1ccc(Nc2nc(-c3c(C)nc4ncccn34)cs2)cc1	Chronic BCR inh 3.55µM
CCN(CC)CCCNC(=O)CCCn1c(=O)[nH]c2ccc(Br)cc2c1=O	D1 antagonist -31 (no result: D3 antag, Chronic BCR inh)
CC(C)C(=O)Nc1ccc(C(=O)Nc2ccc(S(=O)(=O)N3CCOCC3)cc2)cc1	none
COCc1ccc(-c2c(-c3ccc(OC)cc3)oc(=O)c3cc(OC)c(OC)cc23)cc1	Chronic BCR inh inconclusive, D3 ag 34.0 (no result: D1 agonist, D1 PAM, D1 antagonist)
COCCC(=O)N1CCCC(CNS(=O)(=O)c2ccc(OC)cc2)C1 (stereo not given)	D3 antag -63
CCCCn1cnc2c(c(-c3ccccc3)c(-c3ccccc3)n2Cc2ccco2)c1=N	Chronic BCR inh inconclusive, D1 agonist 47
CCc1ccccc1OCC(=O)Nc1ccc(S(N)(=O)=O)cc1	Chronic BCR inh inconclusive
CCN1C(Nc2ccccc2)=NC[C@@H]1CC(C)C	none
CCOc1cccc(C(=O)Nc2ccc(-c3nc4cc(C)cc(C)c4o3)cc2)c1	none (no result: D3 antag, Chronic BCR inh)
CN(Cc1ccccc1)C(=O)CN1C(=O)NC2(CCCC2)C1=O	none
Nc1n[nH]c2ccccc12	none
O=C(NC(c1ccc(-c2ccccc2)cc1)c1cnccn1)C1CCN(Cc2cccs2)CC1 (stereo not given)	none (no result: Chronic BCR inh, D1 agonist, D1 PAM, D1 antagonist)
CCC(CC)C(=O)Nc1cccc(/C(C)=N/NC(=O)c2c(Br)cnn2C)c1	D3 antag -51
CC1(C(=O)NS(=O)(=O)c2ccccc2)CCN1C(=O)CC1CCCC1 (stereo not given)	none (no result: Chronic BCR inh, D1 agonist, D1 PAM, D1 antagonist)
CCCC[C@]12Cc3c(ccc4ccccc34)C(O1)C1=C(O2)C(=O)c2ccccc2C1=O	none (no result: D3 antag, D3 ag)
O=[N+]([O-])c1ccc(O)c(/C=N/Nc2ccc(Cl)nn2)c1	D3 antag -84, Chronic BCR inh inconclusive
Cc1ccccc1NC(=O)c1c(C)oc2ccc(O)c(CN3CCCCCC3)c12	none (no result: D3 antag, Chronic BCR inh)
CC(=O)Nc1ccc(S(=O)(=O)Nc2nnc(C)s2)cc1	none (no result: Chronic BCR inh, D1 agonist, D1 PAM, D1 antagonist)
O=[N+]([O-])c1ccc(N/N=C/c2cccc(O)c2)cc1	D3 antag inconclusive, Chronic BCR inh inconclusive
CCCCCOc1ccc(C(=O)N(Cc2ccco2)C2CCS(=O)(=O)C2)cc1 (stereo not given)	D3 ag 30
Cc1csc(NC(=O)c2cc3c(s2)CCCCC3)n1	D3 antag inconclusive, Chronic BCR inh inconclusive
CC1=CC2(C)C(C3C(C)=CC2(C)C(=O)C3(C)O)C(C)(O)C1=O (stereo not given)	none (no result: Chronic BCR inh, D1 agonist, D1 PAM, D1 antagonist)
N/C(CC(=O)NC1CCCCC1)=N\OCC(=O)Nc1ccc(Cl)c(Cl)c1	Chronic BCR inh inconclusive, D1 antagonist -93.9
O=C(Nc1cccc(C(F)(F)F)c1)c1cc(-c2ccc3c(c2)OCCO3)on1	none (no result: D3 antag, Chronic BCR inh)
CC(C)CC(=O)NC(Nc1ccccc1F)C(Cl)(Cl)Cl (stereo not given)	none
CC1=NNC(=O)/C1=C\c1cn(-c2ccccc2)nc1-c1cccs1	D3 antag inconclusive, Chronic BCR inh inconclusive, D1 antagonist -40
Cc1cc([N+](=O)[O-])cc2ncccc12	D3 antag -75, Chronic BCR inh inconclusive (no result: D1 antagonist)
O=C(Nc1ccc(Cl)cc1Cl)c1cc2ccccc2o1	Chronic BCR inh inconclusive
CN1C[C@H](C(=O)N[C@]2(C)O[C@@]3(O)[C@@H]4CCCN4C(=O)[C@H](Cc4ccccc4)N3C2=O)C[C@@H]2c3cccc4[nH]cc(c34)C[C@H]21	none (no result: D3 antag, Chronic BCR inh, D1 agonist, D1 PAM, D1 antagonist)
